Screening results: PubChem, several laboratories
Only some compounds are listed: those with a hit (about 2.4% of all), similar ones and a draw of the others.
Redox H2O2 prof: compounds producing H2O2 with reducing agent – biochemical, NIH compound library profiling, artefact control for MLSCN library redox annotation, primary screen. AID 878, 2007. 200,000 compounds, 0.03% hits. activation, % at 10 µM. DTT-dependent redox cycling H2O2, phenol red/HRP absorbance; 100% = 100 µM peroxide control, 0% = buffer;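 active means activation of at least 50% relative to the plate's high and low controls in the primary single-dose screen; inactive means activation below 50%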;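 further: compound incubated with DTT at 0.8 mM final as the reducing agent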
PKD1 kinase inh: inhibitors of human PKD1 kinase, biochemical, fluorescence polarization. Serine/threonine-protein kinase D1 (Homo sapiens), Q15139. PKD1 kinase fluorescence polarization assay. inhibition, % (concentration not given with the values). 200,000 compounds, 0.056% hits; in the data active means inhibition above about 50%
WT yeast gro inh: growth inhibition of WT strain, primary screen, mitochondrial fusion inhibitor project, WT and mutant strains, chemical genetic | mitochondrial fusion phenotypic screen | inhibition, % at 10 µM | 190,000 compounds, 2.1% hits; in the data active means inhibition above about 58%; tested in S. cerevisiae
zVAD death inh: inhibitors of zVAD-triggered necroptosis, primary screen, L929 cells; L929 zVAD necroptosis rescue, ATP luminescence, 24 h; with zVAD 60 µM; viability rescue, % at 10 µM; 220,000 compounds, 0.38% hits; AID 1377, 2008;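 active means activation, scaled between plate controls, above about 75%, limit read from the data; inactive means activation under that limit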
PERK inhibitor: block of dimerizer-induced PERK translation repression, primary screen, PERK inhibitor project, CHO PERK-DD cells, SEAP luminescence, HTS; inhibition, % at 5.6 µM; CHO PERK-DD fusion, SEAP luminescence translation reporter; Eukaryotic translation initiation factor 2-alpha kinase 3 (Homo sapiens), Q9NZJ5; 220,000 compounds, 0.17% hits;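 active means inhibition above the mean inhibition of all tested compounds plus 3 SD, set separately per screening campaign, cut at about 2.9% in these data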;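 further: PERK kinase domain activated by AP20187 dimerizer at 100 nM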
TNF necrop inh: inhibitors of TNF-alpha triggered necroptosis, primary screen, cell-based, Jurkat FADD-/-, single concentration; Jurkat FADD-/- TNF necroptosis rescue, ATP luminescence, 24 h; 0 = TNF only, 100 = no-TNF cells; activation (protection from cell death), % at 10 µM; 220,000 compounds, 0.068% hits;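 active means activation, meaning protection from cell death, of at least 50% relative to plate controls; inactive means activation below 50%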;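 further: necroptosis triggered by 40 ng/mL TNF-alpha added together with compound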
FP interf 140K: fluorescence polarization interference in PKD1 assay, artefact control for PKD1 inhibitor project, biochemical, 140K library; shares compounds with PKD1 kinase inh; PKD1 FP assay interference counter-screen; inhibition, % at 10 µM; 85 tested, under 10 active; AID 1315, 2008; call rule not given here
Numbers stand for hits; . = inactive; / = not tested or not shown.

SMILES	Redox H2O2 prof	PKD1 kinase inh	WT yeast gro inh	zVAD death inh	PERK inhibitor	TNF necrop inh	others
CCCCn1c(O)c(/C=N/N2CCCCC2c2cccnc2)c(=O)[nH]c1=S (stereo not given)	.	.	.	.	.	.
NS(=O)(=O)c1ccc(N=Cc2c(O)n(C3CCCCC3)c(=O)n(C3CCCCC3)c2=O)cc1	.	.	96	.	.	.
CCCCn1c(=O)c(C(=O)Nc2ccccc2)c(O)c2ccccc21	.	.	.	.	.	.
O=C(CNC1CCCC1)Nc1ccc(N2CCCCCC2)cc1	.	.	.	.	.	.
O=C(Nc1ccc(OC(=O)N2CCCCC2)cc1)N1CCOCC1	.	.	.	.	.	.
Cc1ccc(-n2cc(CNC(C)Cc3cnccn3)c(-c3cccc(C)c3)n2)cc1 (stereo not given)	.	.	65.7	.	.	.
COC1=CCC2([N+](=O)[O-])CN(C)CC1([N+](=O)[O-])C2 (stereo not given)	.	.	.	.	.	.
O=c1[nH]c2ccccc2n1C1CCN(CCCC(c2ccc(F)cc2)c2ccc(F)cc2)CC1	.	.	70.0	.	.	.
Cc1ccc(-n2c(O)c(/C=N/N3CCCCC3c3cccnc3)c(=O)[nH]c2=S)cc1 (stereo not given)	.	.	.	.	.	.
Cc1oc2ccc(OC(=O)N(C)C)cc2c1C(=O)OC(C)C	.	.	75	.	.	.
CCCCc1nc2ccccc2c(=O)n1-c1ccc(Cl)cc1[N+](=O)[O-]	.	.	64	.	.	.
CC(C)=CCc1c(O)cc2c(c1O)C(=O)CC(c1ccc(O)cc1)O2 (stereo not given)	/	/	/	.	/	.
COc1ccc(CCNCc2sccc2C)cc1OC	.	.	.	.	.	.
COC(=O)c1c(N)n(Cc2ccc(OC)cc2)c2nc3ccccc3nc12	.	.	70.6	.	.	.
COc1ccc2[nH]cc(CCN)c2c1	.	.	.	.	.	.
CCc1ccc(N2C(=O)NC(=O)C(CCc3ccncc3)(CCc3ccncc3)C2=O)cc1	.	.	.	.	.	.
C/C(=N\N1CCCCCC1)c1c(O)n(-c2ccccc2C)c(=O)[nH]c1=O	/	/	/	.	.	.
CCCCCCn1c(=O)c(C(=O)Nc2nnc(C)s2)c(O)c2ccccc21	.	.	.	.	.	.
CN1CCN(c2c(N)c(=O)oc3ccccc23)CC1	.	.	.	.	.	.
CCCCn1c(=O)c(C(=O)Nc2ccccc2S(N)(=O)=O)c(O)c2ccccc21	.	.	67	.	.	.
CN1c2ccc([N+](=O)[O-])cc2CC2(C(=O)NC(=O)N(c3ccc(Br)cc3)C2=O)C1c1ccccc1 (stereo not given)	.	.	.	.	.	.
CCCCn1c(O)c(/C(CC)=N/N2CCCCC2c2cccnc2)c(=O)[nH]c1=S (stereo not given)	.	.	59	.	.	.
C=C1C[C@@H]2[C@H](CC[C@]3(C)C(=O)CC[C@@H]23)[C@@]2(C)C=CC(=O)C=C12	/	/	.	/	.	/
CCCCn1c(=O)c(C(=O)Nc2nnc(C(C)C)s2)c(O)c2ccccc21	.	.	69	.	.	.
CN(C)/C=C/C(=O)C(Cl)(Cl)Cl	.	.	.	.	.	.
SMILES	Redox H2O2 prof	PKD1 kinase inh	WT yeast gro inh	zVAD death inh	PERK inhibitor	TNF necrop inh	others
COc1ccc(NP(=O)(Oc2ccc(Cl)cc2)Oc2ccc(Cl)cc2)cc1OC	.	.	65.0	.	.	.
O=C(Oc1c(Cl)cc(Cl)c2ccccc12)N1CCCCC1	.	.	73	.	.	.
O=c1c2ccccc2nc(-c2ccccc2)n1-c1ccccc1	/	/	/	.	.	.
C/C(=N\N1CCCCC1c1cccnc1)c1c(O)n(C2CCCCC2)c(=S)[nH]c1=O (stereo not given)	.	.	74	.	.	.
NC(=O)c1cn(C2OC(CO)C(O)C2O)c2ncnc(N)c12 (stereo not given)	.	94	.	.	5.3	.	FP interf 140K=.
N#CC12CNCC1CN=N2 (stereo not given)	/	/	/	.	.	.
Cc1ccc2c(c1)C1CN(C)CCC1N2C(=O)c1cn(-c2ccccc2)nc1-c1ccccc1 (stereo not given)	.	.	86	.	.	.
NNc1n[nH]c(=S)n1N	/	/	/	.	.	.
CCC(C)NC(=O)CN1C(=O)CN=C(c2ccccc2)c2ccccc21 (stereo not given)	.	.	.	.	3.1	.
CN1CCN(c2cccc3c2C(=O)c2ccccc2C3=O)CC1	.	101	.	.	.	.	FP interf 140K=.
Cc1ccc2c(c1)C1CN(C)CCC1N2C(=O)c1cccnc1Cl (stereo not given)	/	/	/	.	.	.
CCCCC/C=C\C/C=C\C/C=C\C/C=C\CCCC(=O)Nc1ccc(O)cc1	/	/	75.7	/	.	/
CC(C)N1CCC2(CC1)NC(CO)(CO)CO2	.	.	/	.	.	.
CCOC(=O)C1SC2(C(F)F)CC1(O)c1c(c(OC)c3occc3c1OC)O2 (stereo not given)	.	.	64	.	.	.
C[N+]1(C)C2CCC1CC(OC(=O)c1ccco1)C2 (stereo not given)	/	/	/	.	3.3	.
COc1cc(/C=C2\C(=O)NC(=O)N(c3ccccc3)C2=O)c([N+](=O)[O-])cc1OC	.	.	.	.	3.0	.
Cc1oc(-c2ccccc2)nc1CN1C(=O)CN=C(c2ccccc2)c2ccccc21	.	.	58.4	/	.	.
CCC(C)(C)n1nnnc1C(c1cccs1)N1CC=C(c2ccc(F)cc2)CC1 (stereo not given)	.	.	72	.	.	.
CN1CCN(c2ccccc2N)CC1	.	.	.	.	.	.
Cc1cccc(OP(=O)(NCc2ccccc2)Oc2cccc(C)c2)c1	.	.	68.6	.	.	.
CN1OC[C@@H]2COc3ccc4ccccc4c3[C@@H]21	.	.	.	.	.	.
O=C1CC(N2CCC(n3c(=O)[nH]c4ccccc43)CC2)C(=O)N1c1ccc(F)cc1 (stereo not given)	.	.	.	.	.	.
CCCCc1nc2ccccc2c(=O)n1-c1ccccc1[N+](=O)[O-]	.	.	.	.	.	.
